This is an account of results in paper PMC11006913.

Holding throughout (assay): PBM; 200 nM protein, PBS
Conditions in all cases: dsDNA, one strand shown

Assay [1] concerns the target HESX1 (Homo sapiens, UniProt Q9UBX0 95-180, R165K).
Assay [2] has as its target SHOX (Homo sapiens, UniProt O15266 103-189).
The target of assay [3] is ALX4 (Homo sapiens, UniProt Q9H161 200-286).
For assay [4], the target named is PRRX1 (Homo sapiens, UniProt P54821 80-166, F113S).
The target of assay [5] is ALX4 (Homo sapiens, UniProt Q9H161 200-286, Q225E).
The target of assay [6] is HESX1 (Homo sapiens, UniProt Q9UBX0 95-180).
Assay [7] addresses MSX2 (Homo sapiens, UniProt P35548 130-214, R199I).
In assay [8] the target is ALX1 (Homo sapiens, UniProt Q15699 118-204, L144V).
The target in assay [9] is SHOX (Homo sapiens, UniProt O15266 103-189, R173C).
The target in assay [10] is ALX1 (Homo sapiens, UniProt Q15699 118-204, L144R).
Assay [11] deals with PROP1 (Homo sapiens, UniProt O75360 56-141).
Assay [12] addresses HESX1 (Homo sapiens, UniProt Q9UBX0 95-180, R109Q).
Assay [13] addresses PROP1 (Homo sapiens, UniProt O75360 56-141, R99H).
The target of the next assay is ALX3 (Homo sapiens, UniProt O95076 139-225, L168Q).
Assay [14] addresses HESX1 (Homo sapiens, UniProt Q9UBX0 95-180, P111T).
Assay [15] concerns the target PROP1 (Homo sapiens, UniProt O75360 56-141, F88S).
The target in assay [16] is MSX2 (Homo sapiens, UniProt P35548 130-214, F161Y).
Assay [17] deals with HESX1 (Homo sapiens, UniProt Q9UBX0 95-180, F115L).
Assay [18] has as its target ALX1 (Homo sapiens, UniProt Q15699 118-204).
Assay [19] concerns the target PRRX1 (Homo sapiens, UniProt P54821 80-166).

Chain of HESX1 (Homo sapiens, UniProt Q9UBX0 95-180, R165K) (Q9UBX0 95-180 R165K): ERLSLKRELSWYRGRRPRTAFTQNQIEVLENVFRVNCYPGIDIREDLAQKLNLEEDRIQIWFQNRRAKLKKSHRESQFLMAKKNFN
Chain of HESX1 (Homo sapiens, UniProt Q9UBX0 95-180, F115L) (Q9UBX0 95-180 F115L): as the sequence (Q9UBX0 95-180 R165K) above, with F21L, K71R counted along it
Chain of PRRX1 (Homo sapiens, UniProt P54821 80-166) (P54821 80-166): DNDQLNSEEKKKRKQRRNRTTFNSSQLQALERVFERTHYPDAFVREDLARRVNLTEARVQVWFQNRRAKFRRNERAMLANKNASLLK
Chain of HESX1 (Homo sapiens, UniProt Q9UBX0 95-180, P111T) (Q9UBX0 95-180 P111T): as the sequence (Q9UBX0 95-180 R165K) above, with P17T, K71R counted along it
Chain of HESX1 (Homo sapiens, UniProt Q9UBX0 95-180) (Q9UBX0 95-180): as the sequence (Q9UBX0 95-180 R165K) above, with K71R counted along it
Chain of MSX2 (Homo sapiens, UniProt P35548 130-214, R199I) (P35548 130-214 R199I): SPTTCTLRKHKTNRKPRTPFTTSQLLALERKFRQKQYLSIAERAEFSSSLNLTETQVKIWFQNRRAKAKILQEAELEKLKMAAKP
Chain of PRRX1 (Homo sapiens, UniProt P54821 80-166, F113S) (P54821 80-166 F113S): as the sequence (P54821 80-166) above, with F34S counted along it
Chain of HESX1 (Homo sapiens, UniProt Q9UBX0 95-180, R109Q) (Q9UBX0 95-180 R109Q): as the sequence (Q9UBX0 95-180 R165K) above, with R15Q, K71R counted along it
Chain of MSX2 (Homo sapiens, UniProt P35548 130-214, F161Y) (P35548 130-214 F161Y): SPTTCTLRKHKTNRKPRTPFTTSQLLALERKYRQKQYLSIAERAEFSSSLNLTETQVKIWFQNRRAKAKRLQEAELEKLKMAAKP
Chain of PROP1 (Homo sapiens, UniProt O75360 56-141, R99H) (O75360 56-141 R99H): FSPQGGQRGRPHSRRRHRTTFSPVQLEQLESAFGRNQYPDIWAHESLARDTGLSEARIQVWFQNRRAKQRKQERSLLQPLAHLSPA
Chain of SHOX (Homo sapiens, UniProt O15266 103-189, R173C) (O15266 103-189 R173C): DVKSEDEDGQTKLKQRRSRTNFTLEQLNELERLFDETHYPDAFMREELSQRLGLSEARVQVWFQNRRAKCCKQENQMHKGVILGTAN
Chain of SHOX (Homo sapiens, UniProt O15266 103-189) (O15266 103-189): as the sequence (O15266 103-189 R173C) above, with C71R counted along it
Chain of ALX1 (Homo sapiens, UniProt Q15699 118-204, L144V) (Q15699 118-204 L144V): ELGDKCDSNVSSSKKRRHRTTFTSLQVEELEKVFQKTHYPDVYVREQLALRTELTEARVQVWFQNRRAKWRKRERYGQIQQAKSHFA
Chain of PROP1 (Homo sapiens, UniProt O75360 56-141) (O75360 56-141): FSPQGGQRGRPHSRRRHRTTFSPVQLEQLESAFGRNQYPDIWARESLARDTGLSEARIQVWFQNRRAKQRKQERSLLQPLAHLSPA
Chain of PROP1 (Homo sapiens, UniProt O75360 56-141, F88S) (O75360 56-141 F88S): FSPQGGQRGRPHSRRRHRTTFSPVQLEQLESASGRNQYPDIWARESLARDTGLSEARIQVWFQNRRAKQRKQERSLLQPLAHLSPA
Chain of ALX4 (Homo sapiens, UniProt Q9H161 200-286, Q225E) (Q9H161 200-286 Q225E): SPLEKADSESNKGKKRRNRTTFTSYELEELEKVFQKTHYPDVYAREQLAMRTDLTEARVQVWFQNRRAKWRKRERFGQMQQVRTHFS
Chain of ALX1 (Homo sapiens, UniProt Q15699 118-204, L144R) (Q15699 118-204 L144R): as the sequence (Q15699 118-204 L144V) above, with V27R counted along it
Chain of ALX1 (Homo sapiens, UniProt Q15699 118-204) (Q15699 118-204): as the sequence (Q15699 118-204 L144V) above, with V27L counted along it
Chain of ALX4 (Homo sapiens, UniProt Q9H161 200-286) (Q9H161 200-286): as the sequence (Q9H161 200-286 Q225E) above, with E26Q counted along it
Chain of ALX3 (O95076 139-225 L168Q): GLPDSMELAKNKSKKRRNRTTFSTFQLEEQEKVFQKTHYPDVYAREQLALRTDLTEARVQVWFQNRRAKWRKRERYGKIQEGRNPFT

In the case of CCAATTAC, the binding signal is 12.8 upbm affinity estimate (log intensity, higher = more binding, comparable within an allelic series) in the assay with HESX1 [1]; 12.2 upbm affinity estimate (log intensity, higher = more binding, comparable within an allelic series) with SHOX [2]; 13.8 upbm affinity estimate (log intensity, higher = more binding, comparable within an allelic series) in the assay with ALX4 [3]; 11.1 upbm affinity estimate (log intensity, higher = more binding, comparable within an allelic series) with PRRX1 [4]; 13.1 upbm affinity estimate (log intensity, higher = more binding, comparable within an allelic series) with ALX4 [5]; 12.9 upbm affinity estimate (log intensity, higher = more binding, comparable within an allelic series) with HESX1 [6]. Further, the binding signal with MSX2 [7] was 12.8 upbm affinity estimate (log intensity, higher = more binding, comparable within an allelic series); with ALX1 [8], 11.8 upbm affinity estimate (log intensity, higher = more binding, comparable within an allelic series); with SHOX [9], 9.4 upbm affinity estimate (log intensity, higher = more binding, comparable within an allelic series); in the assay with ALX1 [10] it was 11.4 upbm affinity estimate (log intensity, higher = more binding, comparable within an allelic series); with PROP1 [11], 11.5 upbm affinity estimate (log intensity, higher = more binding, comparable within an allelic series); with HESX1 [12], 9.36 upbm affinity estimate (log intensity, higher = more binding, comparable within an allelic series). Besides, the binding signal was 11.7 upbm affinity estimate (log intensity, higher = more binding, comparable within an allelic series) with PROP1 [13]; 10.6 upbm affinity estimate (log intensity, higher = more binding, comparable within an allelic series) in the assay with ALX3; 11.3 upbm affinity estimate (log intensity, higher = more binding, comparable within an allelic series) with HESX1 [14]; 7.57 upbm affinity estimate (log intensity, higher = more binding, comparable within an allelic series) with PROP1 [15]; 13.5 upbm affinity estimate (log intensity, higher = more binding, comparable within an allelic series) with MSX2 [16]; 7.75 upbm affinity estimate (log intensity, higher = more binding, comparable within an allelic series) with HESX1 [17]. Further, the binding signal is 12.5 upbm affinity estimate (log intensity, higher = more binding, comparable within an allelic series) with ALX1 [18] and 13.4 upbm affinity estimate (log intensity, higher = more binding, comparable within an allelic series) in the assay with PRRX1 [19].

For the sequence CAATTACA, the binding signal was 11.6 upbm affinity estimate (log intensity, higher = more binding, comparable within an allelic series) in the assay with HESX1 [1]; 11.4 upbm affinity estimate (log intensity, higher = more binding, comparable within an allelic series) with SHOX [2]; 10.9 upbm affinity estimate (log intensity, higher = more binding, comparable within an allelic series) with PRRX1 [4]; 11.9 upbm affinity estimate (log intensity, higher = more binding, comparable within an allelic series) in the assay with HESX1 [6]; 12.5 upbm affinity estimate (log intensity, higher = more binding, comparable within an allelic series) in the assay with MSX2 [7]; 9.07 upbm affinity estimate (log intensity, higher = more binding, comparable within an allelic series) with SHOX [9]. Besides, the binding signal is 8.6 upbm affinity estimate (log intensity, higher = more binding, comparable within an allelic series) with HESX1 [12]; 10.8 upbm affinity estimate (log intensity, higher = more binding, comparable within an allelic series) with PROP1 [13]; 10.2 upbm affinity estimate (log intensity, higher = more binding, comparable within an allelic series) with HESX1 [14]; 13.3 upbm affinity estimate (log intensity, higher = more binding, comparable within an allelic series) with MSX2 [16]; 7.44 upbm affinity estimate (log intensity, higher = more binding, comparable within an allelic series) with HESX1 [17]; 13.2 upbm affinity estimate (log intensity, higher = more binding, comparable within an allelic series) with PRRX1 [19].

As to AATTAAGC, the binding signal is 11.5 upbm affinity estimate (log intensity, higher = more binding, comparable within an allelic series) with HESX1 [1]; 11.9 upbm affinity estimate (log intensity, higher = more binding, comparable within an allelic series) with SHOX [2]; 13.7 upbm affinity estimate (log intensity, higher = more binding, comparable within an allelic series) in the assay with ALX4 [3]; 11 upbm affinity estimate (log intensity, higher = more binding, comparable within an allelic series) in the assay with PRRX1 [4]; 12.9 upbm affinity estimate (log intensity, higher = more binding, comparable within an allelic series) with ALX4 [5]; 11.6 upbm affinity estimate (log intensity, higher = more binding, comparable within an allelic series) with HESX1 [6]. Further, the binding signal is 12.2 upbm affinity estimate (log intensity, higher = more binding, comparable within an allelic series) with MSX2 [7]; 11.6 upbm affinity estimate (log intensity, higher = more binding, comparable within an allelic series) with ALX1 [8]; 9.54 upbm affinity estimate (log intensity, higher = more binding, comparable within an allelic series) in the assay with SHOX [9]; 11.2 upbm affinity estimate (log intensity, higher = more binding, comparable within an allelic series) with ALX1 [10]; 11.2 upbm affinity estimate (log intensity, higher = more binding, comparable within an allelic series) in the assay with PROP1 [11]; 9.03 upbm affinity estimate (log intensity, higher = more binding, comparable within an allelic series) with HESX1 [12]. Besides, the binding signal was 11 upbm affinity estimate (log intensity, higher = more binding, comparable within an allelic series) with PROP1 [13]; 10.4 upbm affinity estimate (log intensity, higher = more binding, comparable within an allelic series) in the assay with ALX3; 10.5 upbm affinity estimate (log intensity, higher = more binding, comparable within an allelic series) with HESX1 [14]; 7.71 upbm affinity estimate (log intensity, higher = more binding, comparable within an allelic series) with PROP1 [15]; 12.9 upbm affinity estimate (log intensity, higher = more binding, comparable within an allelic series) with MSX2 [16]; 7.7 upbm affinity estimate (log intensity, higher = more binding, comparable within an allelic series) with HESX1 [17]. Moreover, the binding signal with ALX1 [18] is 12.2 upbm affinity estimate (log intensity, higher = more binding, comparable within an allelic series); with PRRX1 [19], 13.3 upbm affinity estimate (log intensity, higher = more binding, comparable within an allelic series).

For AGGGACCG, the binding signal with HESX1 [1] is 6.62 upbm affinity estimate (log intensity, higher = more binding, comparable within an allelic series); with SHOX [2], 7.23 upbm affinity estimate (log intensity, higher = more binding, comparable within an allelic series); with HESX1 [6] it was 6.41 upbm affinity estimate (log intensity, higher = more binding, comparable within an allelic series); in the assay with SHOX [9], 7.13 upbm affinity estimate (log intensity, higher = more binding, comparable within an allelic series); with HESX1 [12], 6.42 upbm affinity estimate (log intensity, higher = more binding, comparable within an allelic series); in the assay with HESX1 [14], 6.58 upbm affinity estimate (log intensity, higher = more binding, comparable within an allelic series). Also, the binding signal with HESX1 [17] is 6.26 upbm affinity estimate (log intensity, higher = more binding, comparable within an allelic series).

CCCAGGCG: the binding signal in the assay with HESX1 [1] is 6.31 upbm affinity estimate (log intensity, higher = more binding, comparable within an allelic series); with SHOX [2], 6.92 upbm affinity estimate (log intensity, higher = more binding, comparable within an allelic series); with HESX1 [6], 6.34 upbm affinity estimate (log intensity, higher = more binding, comparable within an allelic series); with SHOX [9] it was 7.04 upbm affinity estimate (log intensity, higher = more binding, comparable within an allelic series); with HESX1 [12], 6.42 upbm affinity estimate (log intensity, higher = more binding, comparable within an allelic series); with HESX1 [14], 6.32 upbm affinity estimate (log intensity, higher = more binding, comparable within an allelic series). In addition, the binding signal with HESX1 [17] is 6.49 upbm affinity estimate (log intensity, higher = more binding, comparable within an allelic series).
